Test results from PubChem BioAssay (NCI).
Values joined by “and” are separate entries in the source; they are usually repeats but may differ in a detail not shown here. Equal entries are not always repeated. About 83,000 compounds went through this panel and 20% of them were active in at least one assay; those are over-represented in the sample as a whole.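 For each line, cells grew in 96-well plates with the test compound present at a single concentration for 48 hours.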 Active and inactive are the calls of the source. How the source made its calls: active means growth percent below 10; inactive means the rest.

Key:
Assay in all cases: NCI-60 one-dose screen, 48 h (100 = growth as untreated, 0 = no growth, -100 = all killed)
Details in all cases: 10 µM unless noted
[1] = system: DU-145 prostate
[2] = system: K-562 leukemia
[3] = system: MALME-3M melanoma
[4] = system: MDA-MB-231 breast
[5] = system: RXF 393 renal
[6] = system: SF-268 CNS
[7] = system: SF-295 CNS
[8] = system: SF-539 CNS
[9] = system: UACC-257 melanoma
[10] = system: HCT-15 colon
[11] = system: SNB-19 CNS
[12] = system: U251 CNS
[13] = system: PC-3 prostate
[14] = system: SK-MEL-5 melanoma
[15] = system: UACC-62 melanoma
[16] = system: LOX IMVI melanoma
[17] = system: SK-MEL-28 melanoma
[18] = system: HT29 colon
[19] = system: SNB-75 CNS
[20] = system: M14 melanoma

Row | SMILES | growth [1] | growth [2] | growth [3] | growth [4] | growth [5] | growth [6] | growth [7] | growth [8] | growth [9] | growth [10] | growth [11] | growth [12] | growth [13] | growth [14] | growth [15] | growth [16] | growth [17] | growth [18] | growth [19] | growth [20]
1 | Cn1cnc([N+](=O)[O-])c1Sc1ncnc2nc[nH]c12 | 44.5% (inactive) | 20.4% (inactive) and 23.6% (inactive) | 75.5% (inactive) and 93.8% (inactive) | 31.3% (inactive) and 57.8% (inactive) | 79.5% (inactive) and 94.4% (inactive) | 69.1% (inactive) and 49.2% (inactive) | 33.5% (inactive) and 31.1% (inactive) | 37.8% (inactive) and 33.3% (inactive) | 73.4% (inactive) and 98.4% (inactive) | 83.6% (inactive) and 95.5% (inactive) | 96.8% (inactive) and 110% (inactive) | 78.6% (inactive) and 93.7% (inactive) | 76.6% (inactive) and 91.5% (inactive) | 77.9% (inactive) | 20.2% (inactive) and 35.8% (inactive) | 22.4% (inactive) and 22.5% (inactive) | 105% (inactive) and 116% (inactive) |  |  | 
2 | Oc1c(CN2CCCCC2)ccc2cccnc12 | 67.9% (inactive) and 53.7% (inactive) | 28.8% (inactive) and 30.6% (inactive) | 88.1% (inactive) and 82.5% (inactive) | 53.2% (inactive) and 46.9% (inactive) | 85.1% (inactive) and 3.68% (active) | 69.3% (inactive) and 47.6% (inactive) | 37.1% (inactive) | 74.7% (inactive) and 57% (inactive) | 77.1% (inactive) and 71.6% (inactive) | 33.6% (inactive) and 30.3% (inactive) | 65.9% (inactive) and 74.1% (inactive) | 41.8% (inactive) and 38.7% (inactive) | 52.1% (inactive) and 39% (inactive) | 45% (inactive) and -25.6% (active) | 46% (inactive) and 45.6% (inactive) | 27.3% (inactive) and 44.1% (inactive) | 85.2% (inactive) and 85.7% (inactive) | 66.6% (inactive) and 28.6% (inactive) | 82.5% (inactive) and 85.6% (inactive) | 
3 | COc1cc(C(=O)N/N=C/c2ccc(N(C)C)cc2)cc(OC)c1OC | 0.807% (active) | 14% (inactive) |  | 30.2% (inactive) | 26.4% (inactive) | 57.6% (inactive) | 19.1% (inactive) | 14.1% (inactive) | 43.2% (inactive) | 20% (inactive) | 53.3% (inactive) | 3.96% (active) | 25.4% (inactive) | 7.49% (active) | 43.1% (inactive) | 20.5% (inactive) | 53.8% (inactive) |  | 38.4% (inactive) | 6.72% (active)
4 | O=[N+]([O-])c1ccc(Oc2ccccc2)cc1 | 117% (inactive) and 127% (inactive) | 118% (inactive) and 123% (inactive) | 106% (inactive) and 124% (inactive) | 109% (inactive) and 136% (inactive) | 117% (inactive) and 118% (inactive) | 106% (inactive) and 99.4% (inactive) | 95.4% (inactive) and 121% (inactive) | 104% (inactive) and 98.1% (inactive) | 108% (inactive) and 91.7% (inactive) | 123% (inactive) and 104% (inactive) | 97% (inactive) and 114% (inactive) |  | 81.9% (inactive) and 88.4% (inactive) | 109% (inactive) and 108% (inactive) | 107% (inactive) and 106% (inactive) | 95.3% (inactive) and 99.3% (inactive) | 108% (inactive) | 113% (inactive) and 103% (inactive) |  | 
5 | COc1cc(NS(C)(=O)=O)ccc1Nc1c2ccccc2nc2c(C)cccc12 | -8.9% (active) and 7.58% (active) | 8.6% (active) and 7.61% (active) | -3.04% (active) and 29.4% (inactive) | 36.7% (inactive) | -2.83% (active) and 8.08% (active) | 2.5% (active) and 16.2% (inactive) | -24.8% (active) | -35.6% (active) and -30.6% (active) | 16.1% (inactive) | 7.59% (active) and 0.251% (active) | 19.8% (inactive) and 25.2% (inactive) | -3.95% (active) and -7.3% (active) | 17.8% (inactive) and 28.4% (inactive) | -29.9% (active) and 2.9% (active) | 1.52% (active) and 23.3% (inactive) | -49.9% (active) and -3.55% (active) | 21.6% (inactive) and 21% (inactive) | -36.8% (active) and 0.935% (active) | -7.95% (active) and -6.77% (active) | 
6 | Cc1ccc(-c2noc(C)n2)cc1 | 115% (inactive) | 96.1% (inactive) | 108% (inactive) | 111% (inactive) | 94.2% (inactive) | 111% (inactive) | 95.2% (inactive) | 98.7% (inactive) | 92.9% (inactive) | 101% (inactive) | 105% (inactive) |  | 97.9% (inactive) | 99.7% (inactive) | 105% (inactive) | 99.7% (inactive) | 110% (inactive) | 98.3% (inactive) | 85.9% (inactive) | 
7 | O=[N+]([O-])c1ccc(N/N=C\c2cc(Br)ccc2O)nc1 | 31.8% (inactive) and 24.4% (inactive) | 20.6% (inactive) and -3.71% (active) | 16.6% (inactive) | 11% (inactive) and 24.3% (inactive) | 44.2% (inactive) and 48.2% (inactive) | 22.3% (inactive) and 19.7% (inactive) | 6.95% (active) and 7.63% (active) | 8.15% (active) and 9.56% (active) | 9.18% (active) and -3.76% (active) | 21.6% (inactive) and 31.2% (inactive) | 29.2% (inactive) and 28.4% (inactive) | 16.6% (inactive) and 5.3% (active) | 25.8% (inactive) | -3.76% (active) and -35.9% (active) | 1.29% (active) and -17.2% (active) | 10.5% (inactive) and -18.4% (active) | 37.9% (inactive) and 34.1% (inactive) | 27.8% (inactive) | 38.3% (inactive) and 47.7% (inactive) | 
8 | CCOC(=O)Nc1nc2ccccc2[nH]1 | 121% (inactive) and 38.4% (inactive) | 103% (inactive) and 7.77% (active) | 101% (inactive) and 52.5% (inactive) | 110% (inactive) and 64% (inactive) | 118% (inactive) and 66.3% (inactive) | 115% (inactive) and 48.8% (inactive) | 101% (inactive) and 8.06% (active) | 105% (inactive) and 28.5% (inactive) | 93.2% (inactive) and 58% (inactive) | 102% (inactive) and 17.9% (inactive) | 99.9% (inactive) and 31.5% (inactive) | 96.1% (inactive) and 26.2% (inactive) | 98.7% (inactive) and 48% (inactive) | 113% (inactive) and 19.3% (inactive) | 102% (inactive) and 30.8% (inactive) | 99.8% (inactive) and 43.8% (inactive) | 109% (inactive) and 32.6% (inactive) |  | 102% (inactive) and 23.3% (inactive) | 
9 | O=C(CCc1ccc(O)cc1)N/N=C/c1cc(Br)ccc1O | 63.2% (inactive) | 15.4% (inactive) | 87.1% (inactive) | 59.7% (inactive) | 76.6% (inactive) | 48.3% (inactive) |  | 39.9% (inactive) | 55.5% (inactive) | 28.7% (inactive) | 69.6% (inactive) | 49.2% (inactive) | 38.8% (inactive) | 45.3% (inactive) | 37.7% (inactive) | 21.1% (inactive) | 69.5% (inactive) | 98.4% (inactive) | 79.4% (inactive) | 
10 | OC(CSc1ccccc1)CN1CCN(c2cccc(Cl)c2)CC1 (stereo unspecified) | 116% (inactive) and 105% (inactive) | 84% (inactive) and 97% (inactive) |  | 96.6% (inactive) and 96.3% (inactive) | 106% (inactive) and 93.8% (inactive) | 100% (inactive) and 99.1% (inactive) | 110% (inactive) and 105% (inactive) | 113% (inactive) and 105% (inactive) | 93.6% (inactive) and 95% (inactive) | 105% (inactive) and 101% (inactive) | 100% (inactive) and 111% (inactive) | 95% (inactive) and 102% (inactive) | 92.9% (inactive) and 97.8% (inactive) | 97.4% (inactive) and 96.8% (inactive) | 92.2% (inactive) and 96.9% (inactive) | 96.7% (inactive) and 96.3% (inactive) | 103% (inactive) and 99.1% (inactive) |  | 91.7% (inactive) and 102% (inactive) | 100% (inactive) and 93.8% (inactive)
